The whole screen tested about 360,000 compounds, of which about 1,500 (0.42%) were called active. Cut-off read from the data, not from the text of the source: active = inhibition above about 8.5%; inactive = the rest. Only a selection was taken, and actives are over-represented in it overall.
System: HIV-1 gp120 / PG9 antibody interaction
Assay: small molecules engaging PG9 antibody – biochemical, TR-FRET, primary screen (AID 624416)
Conditions: TR-FRET gp120-PG9 antibody binding; at 6.7 µM; hits give high values

inhibition, active:
Cc1ccc(-n2ncc3c(=O)n(-c4ccc(C)c(C)c4)c(-c4ccco4)nc32)cc1 9.24%
O=C(Nc1cccc(S(=O)(=O)Nc2ccc(Cl)cc2)c1)c1ccc2c(c1)OCCO2 9.35%
COc1ccc(-n2nnnc2-c2nc3ccccc3s2)cc1 14.4%
Cc1nc2nc(SCC(=O)c3ccccc3)[nH]c2cc1Br 29.2%
CC(=O)c1sc2nc(SCC(=O)N3CCCCC3)[nH]c(=O)c2c1C 21.1%
CCOc1cccc(NC(=O)Cn2nc(-c3ccc4c(c3)OCCO4)ccc2=O)c1 9.11%
O=C(N=C1SC2CS(=O)(=O)CC2N1Cc1ccccc1)c1ccccc1 (stereo unspecified) 34%
Cn1c(=S)sc2ccc3ccccc3c21 14.2%
C=CCn1c(=NC(=O)c2cccs2)sc2cc(NC(C)=O)ccc21 10.5%
CCCc1nc(SCC(=O)Nc2ccc(S(=O)(=O)N(C)C)cc2)c2ccccc2n1 27%
COc1ccc(Cl)cc1NC(=O)Cn1nc(-c2ccc(C)cc2)n(C)c1=S 11%
COCCNC(=O)c1cc2c(Br)ccc(Br)c2nc1N 9.73%
O=C(O)CCC(=O)Nc1nc2ccc([N+](=O)[O-])cc2s1 9.53%
COc1cccc(NS(=O)(=O)c2ccc3[nH]cc(C(=O)NCCCOC(C)C)c(=O)c3c2)c1 10.3%
N#Cc1ccccc1NC(=O)c1cccc(COc2ccc(Cl)cc2Cl)c1 19.9%

inhibition, inactive:
CCCCOCC1CN(CCCC)S(=O)(=O)c2c(Oc3ccc(F)cc3)cccc2O1 (stereo unspecified) -0.05%
O=C(NCc1ccccc1)[C@@H]1CCCN1C(=O)[C@@H](NS(=O)(=O)c1ccc(F)cc1F)C1CCCCC1 -0.43%
COc1ccc(CNS(=O)(=O)c2cc(Br)ccc2Br)cc1 0.06%
OC(c1ccccc1)(c1ccccc1)C1CCN(CCCOc2ccc(-c3ccsc3)cc2)CC1 1.88%
CCOc1ccc(C2/C(=C(/O)c3ccc4c(c3)CC(C)O4)C(=O)C(=O)N2CCCn2ccnc2)cc1 (stereo unspecified) 1.05%
COc1ccc(SSc2ccc(OC)cc2C(=O)O)c(C(=O)O)c1 -0.62%
CCOc1cc(C2C(C(=O)c3ccco3)=C(O)C(=O)N2Cc2ccccc2)ccc1O (stereo unspecified) 0.36%
C[C@H](CO)N1C[C@H](C)[C@@H](CN(C)C(=O)Nc2ccccc2F)OCc2cn(nn2)CCCC1=O 0.59%
CCOC(=O)CNC(=O)N(C)[C@H]1C[C@H]2c3[nH]c4c(-c5ccc6c(c5)OCO6)cccc4c3CCN2C(=O)[C@H]1[C@H](C)O -0.88%
COc1ccccc1CCn1cnc(-c2ccccc2)c1C(C)C 2.18%
Cc1c(C)n2c(SCC(=O)N3CCCC3)nnc2[nH]c1=O -1.7%
COc1ccc(CCNC(=O)CSc2nnc3ccc(-c4ccncc4)nn23)cc1 -1.52%
CC(NS(=O)(=O)c1ccc(Cl)cc1)C(=O)Nc1ccc2c(c1)OCCO2 (stereo unspecified) 0.53%
O=C(CCC1CCCC1)N=C1SC2CS(=O)(=O)CC2N1Cc1ccccc1 (stereo unspecified) 0.63%
CCOC(=O)c1ccc(NC(=O)Cn2cnc3cc(C)c(C)cc32)cc1 -1.34%
CCCCCCCCN1C(=O)[C@@H](CC(=O)NCc2ccccc2)C[C@@]2(C(=O)OC)C1=C[C@H](C(C)(C)C)O[C@@H]2C -0.73%
COC(=O)Cc1nnn2c1[C@H](C)[C@@H](OC)c1cc(Br)ccc1-2 0.07%
Cc1noc(C)c1NC(=O)Nc1ccc2c(c1)C(=O)N([C@H](C)CO)C[C@H](C)[C@H](CN(C)Cc1ccncc1)OCCCC[C@@H](C)O2 0.19%
C[C@@H]1ON(C)[C@H]2C[C@H]3c4cc(N5CCOCC5)ccc4CCN3C[C@@H]12 -1.04%
COc1ccc(C(=O)COC(=O)C(O)c2ccccc2)c(OC)c1 (stereo unspecified) -2.12%
O=C(NCCc1ccccn1)c1ccc(COc2ccccc2)o1 -2%
Cc1ccccc1C(=O)N[C@H](C(=O)N1CCC[C@H]1C(=O)NCc1ccccc1)C(C)C -2.77%
COC(=O)[C@]12C[C@H](CC(=O)N3CCN(C(=O)C4CC4)CC3)C(=O)N(Cc3ccc4c(c3)OCO4)C1=C[C@H](C(C)(C)C)O[C@@H]2C -1.36%
Nc1nc2c(ncn2[C@@H]2O[C@H](C(=O)N[C@H](Cc3ccccc3)C(=O)NCC3CCCCC3)[C@@H](O)[C@H]2O)c(=O)[nH]1 -1.03%
Cc1nnc(SCC(=O)NCc2cccs2)[nH]c1=O 1.17%
Cn1c(SCC(=O)Nc2ccc(Br)cc2F)nnc1-c1ccco1 2.43%
O=C(N[C@H](C(=O)N1CCC[C@H]1C(=O)NCCc1ccccc1Cl)c1ccccc1)c1ccccc1 1.57%
Cc1nc(NC(=O)C(C)(C)C)sc1[N+](=O)[O-] -0.45%
COc1cc(NC(=O)c2ccc(-c3csc(C)n3)cc2)c(OC)cc1Cl -0.71%
CCOc1ccccc1C(=O)N1CCC[C@@H]1C(=O)N1CCC[C@H]1C(=O)NCc1ccccc1 2.14%
O=C(C(=O)N1CCC(CNS(=O)(=O)Cc2ccccc2)CC1)c1cc2ccccc2o1 0.63%
N#Cc1ccc(OCCCN2CCC(C(O)(c3ccccc3)c3ccccc3)CC2)c(F)c1 1.27%
Cc1ccc2nc(CN(C)C(=O)[C@@H](Cc3ccccc3)NC(=O)[C@H]3O[C@@H](n4ccc(=O)[nH]c4=O)[C@H](O)[C@@H]3O)[nH]c2c1 -1.8%
Cc1ccc(C(=O)NCC(=O)OCc2nnc(-c3ccccc3)o2)cc1 1.54%
CC(C)[C@H]1COCCS(=O)(=O)N1Cc1ccccc1-c1cccc2c1sc1ccccc12 -1.17%
Nc1ncnc2c1ncn2C1OC(CO)CC1O (stereo unspecified) -0.46%
Nc1[nH]c(C(=O)c2ccc(Br)cc2)c(-c2ccc3c(c2)OCO3)c1C(=O)NCCc1c[nH]c2ccccc12 0.87%
O=C(O)Cn1cnc2c(NCc3ccccc3)ncnc21 1.02%
Cc1cc2c3ccccc3[nH]c(=O)n2n1 0.66%
Cc1cc(N2CCN(C(=O)OC(C)(C)C)C[C@H]2C)ccc1N1CCN(Cc2ccccc2)[C@H](C)C1 -1.9%
O=C(NCCOc1ccccc1)c1ccccc1F -0.63%
COc1cccc(CNC(=O)[C@H]2CCCN2C(=O)[C@H]2CCCN2C(=O)c2ccc(F)cc2)c1 -1.74%
COc1cccc(NC(=O)N(C)C[C@@H]2OCc3cn(nn3)CCCC(=O)N([C@@H](C)CO)C[C@H]2C)c1 0.85%
CCOC(=O)C1CSCCS(=O)(=O)N1Cc1ccc(Cl)cc1 (stereo unspecified) -1.82%
CN1CCc2nc(SC(C(=O)O)c3ccccc3)c(C#N)c(-c3cccs3)c2C1 (stereo unspecified) 1.9%
CCOC(=O)N1CCN(C(=O)C[C@H]2C[C@@]3(C(=O)OC)C(=C[C@H](C4CCCC4)O[C@@H]3C)N(Cc3ccccc3)C2=O)CC1 -1.34%
CCOC(=O)Cc1csc(NC(=O)CSc2nnc(-c3cccnc3)n2Cc2ccco2)n1 -0.33%
C[C@@H](CN1C2=NC[C@@H](Cc3ccccc3)N2C[C@H]1Cc1ccc(O)cc1)NC(=O)CCC1CCCCC1 -0.86%
Cc1nn(C)cc1C(=O)Nc1ccccc1Br -1.45%
CCCCNC(=O)c1c[nH]c2ccc(S(=O)(=O)Nc3ccc(OCC)cc3)cc2c1=O 2.91%
Cc1cc(C#N)c(SCC(N)=O)nc1-c1ccc(F)cc1 -0.54%
CCN(CC)S(=O)(=O)c1cc(C(=O)Nc2ccccn2)ccc1C -1.5%
COC(=O)[C@H](CC(C)C)NS(=O)(=O)c1c(F)cccc1F -2.8%
COC(=O)Cc1nnn2c1[C@H](C)[C@H](c1ccccc1[N+](=O)[O-])OCC2 0.5%
Cc1nc2nc(SCC(=O)Nc3cccc(F)c3)[nH]c2cc1Br -0.51%
Cc1ccc(F)c(NC(=O)CCOc2ccccc2C)c1 -0.27%
COc1ccc(S(=O)(=O)N2CCC(C(=O)N3CCCC3)CC2)cc1C -0.08%
COC(=O)c1c(-c2ccc(OC)cc2)c2c(c3c4ccccc4n(S(=O)(=O)c4ccc(C)cc4)c13)C(=O)N(C)C2 0.17%
CN[C@H]1C[C@H]2c3[nH]c4c(-c5ccccc5)cccc4c3CCN2C(=O)[C@H]1[C@H](C)O -0.87%
COC(=O)C1=C(C)N(Cc2ccc(F)cc2)C(=S)NC1c1cccc(Cl)c1 (stereo unspecified) -0.02%
COc1ccc(-c2ccccc2C2Cc3nnccc3CN2C(=O)Nc2ccccc2)cc1 (stereo unspecified) -1.16%
COC(=O)C1=C(C)N(Cc2ccc(C(F)(F)F)cc2)C(=NCc2ccccc2)NC1c1ccccc1C(F)(F)F (stereo unspecified) -0.97%
CCCCNC(=O)CSc1nccn1Cc1ccccc1 2.29%
CC(C)C[C@H](NC(=O)CC1CCCC1)C(=O)N1CCC[C@H]1C(=O)NCc1ccccc1 -0.84%
CCOC(=O)N1CCN(S(=O)(=O)c2ccc(-n3cnnn3)cc2)CC1 -0.23%
COc1ccc(C)cc1NC(=O)CSc1ccc(Cl)cc1 -1.28%
